Bioassay records deposited in PubChem by several laboratories.
Shown are actives, neighbours in structure and some others; about 27% of the full set was active somewhere.
CYP2C19 act: human CYP2C19 activators, primary screen, biochemical, luminescence | activation factor at 5 µM | AID 1025, 2008 | 96,000 tested, under 10 active | recombinant CYP2C19, luciferin-H EGE luminescence; hits give high values; 0 = fully inhibited enzyme, 1 = untreated enzyme;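 active = activation factor of at least 2 at 5 µM in the primary screen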;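 also: 0 = wells with 2.5 mM tranylcypromine and 1 = vehicle-only wells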
sEH inhibitor: soluble epoxide hydrolase inhibitors, primary screen, biochemical, human sEH; recombinant human sEH enzymatic activity assay; 91,000 compounds, 0.34% hits; inhibition, % at 2 µM; in the data active = inhibition above about 80%
Target sequence (P34913 whole entry, looked up): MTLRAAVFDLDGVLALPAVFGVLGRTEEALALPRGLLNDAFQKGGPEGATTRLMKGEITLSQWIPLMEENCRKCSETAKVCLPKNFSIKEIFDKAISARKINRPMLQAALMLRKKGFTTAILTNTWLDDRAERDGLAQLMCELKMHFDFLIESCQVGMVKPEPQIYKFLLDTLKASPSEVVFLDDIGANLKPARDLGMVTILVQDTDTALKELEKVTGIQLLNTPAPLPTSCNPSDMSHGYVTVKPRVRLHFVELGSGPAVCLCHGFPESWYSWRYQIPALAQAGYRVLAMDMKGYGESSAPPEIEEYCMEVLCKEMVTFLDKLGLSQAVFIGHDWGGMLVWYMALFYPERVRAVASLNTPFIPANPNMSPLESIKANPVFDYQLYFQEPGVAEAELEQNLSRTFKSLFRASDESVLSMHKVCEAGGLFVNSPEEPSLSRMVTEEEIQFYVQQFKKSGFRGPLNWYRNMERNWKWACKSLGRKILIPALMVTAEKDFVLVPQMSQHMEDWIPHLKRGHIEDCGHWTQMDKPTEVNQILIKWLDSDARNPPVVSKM
CYP2C19 inh: blockers of cytochrome P450 2C19 activity – biochemical, luminescence, ADME assay, primary screen. P33261. CYP2C19 Supersomes, luciferin-H EGE luminescence, 30 min. inhibition, % at 5 µM. 96,000 compounds, 21% hits. AID 778, 2007;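 active = CYP2C19 inhibition above a set limit at 5 µM in the primary screen, cut at about 50% in these data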;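 also: plate controls were negative control wells for no effect and 2.5 mM tranylcypromine positive control for full effect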
sEH act: soluble epoxide hydrolase activators, primary screen, biochemical, human sEH | Bifunctional epoxide hydrolase 2 (Homo sapiens), P34913 | purified human sEH enzymatic activity, activator screen | activation, % at 2 µM | 91,000 compounds, 0.04% hits | AID 717, 2007; in the data active = activation above about 37%
CYP2C9 act: human CYP2C9 activators, primary screen, biochemical, luminescence. activation factor at 5 µM. recombinant CYP2C9, luciferin-H conversion; hits give high values; factor 1 = untreated enzyme, 0 = blocked. Cytochrome P450 2C9 (Homo sapiens), P11712. 96,000 compounds, 1.4% hits;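 active = activation factor of 2 or more for CYP2C9 at a 5 µM dose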;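 also: 0 = sulfaphenazole-blocked wells and 1 = vehicle-only wells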
CYP2C9 inh: blockers of cytochrome P450 2C9 activity – biochemical, luminescence, ADME assay, primary screen; CYP2C9 Supersomes, luciferin-H conversion; inhibition, % at 5 µM; 96,000 compounds, 20% hits;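 active = blocking of liver enzyme CYP2C9 beyond about 50% at 5 µM, limit read from the data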
Starred values were filed as active, the others as inactive; x = not tested or not shown.

SMILES | CYP2C19 act | sEH inhibitor | CYP2C19 inh | sEH act | CYP2C9 act | CYP2C9 inh
O=C(c1cc2sccc2n1Cc1ccccc1)N1CCN(c2nc3ccccc3s2)CC1 | 0.8 | 6 | 25 | -4 | 0.5 | 53*
CCCCNC(=O)C1COc2ccccc2O1 (stereo not given) | 0.4 | -2 | 56* | -1 | 0.9 | 8
CCC(=O)Nc1cccc(C(=O)c2ccccc2)c1 | 0.2 | -7 | 77* | 11 | 1.1 | -7
CC(C)(C)n1nnnc1CN1CCN(C(c2ccccc2)c2ccccc2)CC1 | x | 24 | x | -21 | x | x
COc1cccc(C(=O)/C=C/Nc2cccc(O)c2)c1 | 0.1 | -6 | 91* | 5 | 0.7 | 28
Cc1ccc(S(=O)(=O)Nc2nc3ccccc3nc2NCc2ccco2)cc1C | 0.7 | -5 | 27 | 7 | 0 | 100*
CCOc1cc2[nH]c(=O)n(Cc3ccccc3)c(=O)c2cc1OCC | 0.9 | -3 | 11 | 7 | 1 | 1
O=C(CN1CCOCC1)Nc1cccc(Cl)c1Cl | 0.2 | 7 | 78* | -6 | 1.3 | -30
O=C(CSc1nnc(Cc2ccccc2)n1Cc1ccccc1)NCc1ccco1 | x | 10 | x | -11 | x | x
Cc1ccc(SCc2nc3ccccc3n2CC(=O)Nc2c(C)cccc2C)cc1 | 0.9 | -8 | 9 | 11 | 0.6 | 36
COc1ccc(-n2c(COc3cccc4ccccc34)nnc2SCC(=O)NCc2ccco2)cc1 | 0.7 | -4 | 28 | 1 | 0.4 | 55*
Cc1ccoc1C(=O)Nc1ccc(CC(=O)O)cc1 | 0.8 | -4 | 15 | 6 | 1.1 | -7
CCCC(=O)c1ccc2c(c1)OCCO2 | 0.8 | -2 | 20 | 3 | 0.8 | 22
Cc1ccnc2nc(C(=O)N3CCN(S(=O)(=O)c4ccccc4)CC3)nn12 | 1.1 | 10 | -6 | -12 | 1.2 | -19
CNC(=O)COC(=O)c1ccc(-c2nc3ccccc3s2)s1 | 0.1 | -19 | 94* | 21 | 0.3 | 72*
Cc1occc1-c1nnc(SCC(=O)NCc2ccco2)n1CC(C)C | 0.9 | 34 | 6 | -34 | 1.2 | -18
O=C(CCC(=O)Nc1nnc(C2CCCCC2)s1)NCC1CCCO1 (stereo not given) | 1 | -5 | -4 | 6 | 0.9 | 12
COC(=O)c1cc(NC(=O)c2ccccc2)c(=O)oc1C/C=N\OCc1ccc(Cl)cc1Cl | 0.9 | 1 | 7 | 0 | 1 | -3
O=c1c(-c2ccc(F)cc2)coc2c3c(ccc12)OCCO3 | 0.9 | -8 | 12 | 8 | 1 | 4
CCCCOC(=O)C(C#N)c1nc2ccccc2nc1N1CCN(Cc2ccc3c(c2)OCO3)CC1 (stereo not given) | 0.3 | -13 | 65* | 12 | 0.1 | 92*
CC/C(=N\NC(=O)CSCc1ccccc1Br)c1ccc2c(c1)OCCO2 | 1.1 | -3 | -11 | 2 | 1 | -1
COc1cccc(-c2nn(C)c3sc(C(=O)NCc4ccc5c(c4)OCO5)cc23)c1 | 0.2 | -8 | 76* | 9 | 0.1 | 87*
Cc1ccc(-c2nc(C#N)c(NCc3cccc4c3OCO4)o2)cc1 | 1.1 | 8 | -5 | -3 | 0.6 | 39
CCOC(=O)c1[nH]c(C)c(C(=O)NCCc2ccc(OC)cc2)c1C | 0.7 | x | 32 | x | 0.3 | 72*
COc1cccc(NC(=O)c2ccc(NC(C)=O)cc2)c1 | 1 | 6 | -4 | -4 | 1.3 | -34
SMILES | CYP2C19 act | sEH inhibitor | CYP2C19 inh | sEH act | CYP2C9 act | CYP2C9 inh
COc1ccc(NC(=O)C(C)Sc2ccccc2)cc1 (stereo not given) | 0.5 | 6 | 51* | -8 | 0.4 | 64*
CCOCCCNS(=O)(=O)c1ccc(Br)cc1 | 0.1 | -16 | 90* | 18 | 1.3 | -35
COc1ccc(N2CCN(C(=O)CSc3nnc(C)c(=O)[nH]3)CC2)cc1 | 1 | x | 4 | x | 0.9 | 13
Cc1ccnc(NC(=O)C2CCN(S(=O)(=O)c3cccc4nsnc34)CC2)c1 | 0.8 | -4 | 20 | 2 | 0.9 | 14
Cc1ccc(NC(=O)NC2(C(=O)NCc3ccccc3)CCCCC2)cc1 | 0.6 | x | 39 | x | 0.7 | 34
CC1=NN(S(=O)(=O)c2ccc(F)cc2)C(=O)c2ccccc2O1 | 0.7 | 6 | 29 | -7 | 1 | 4
NS(=O)(=O)c1cccn1-c1ncc(C(F)(F)F)cc1Cl | 1 | 5 | -4 | -6 | 1 | -2
COC(=O)c1ccc(Oc2nc(Nc3ccc(C)c(C)c3)nc(N(C)C)n2)cc1 | 0.4 | -15 | 56* | 13 | 0.3 | 71*
O=C(CN1CCN(Cc2ccccc2Cl)C1=O)NCC1CCCO1 (stereo not given) | 1 | 3 | 0 | 1 | 1.5 | -47
COc1ccc2c(CC(=O)OCC(=O)N3CCc4ccccc43)coc2c1 | 1 | x | 3 | x | 0.9 | 10
Cc1ccc(CCC2C3=C(CCCC3=O)OC3=C2C(=O)CCC3)cc1 | 0 | 8 | 95* | -8 | 0.2 | 75*
Cc1ccc(C2(C(F)(F)F)NC(=O)N3CCCN=C3S2)cc1 (stereo not given) | 0.2 | x | 76* | x | 0.8 | 16
O=c1c2ccccc2n(Cc2ccccc2F)c(=O)n1Cc1ccccc1F | 1.1 | 5 | -14 | -6 | 1.2 | -20
CC1CCN(C(=O)CSc2nnc(-c3cc4ccccc4cc3O)n2Cc2ccco2)CC1 | 0.3 | -4 | 67* | 3 | 0.3 | 74*
O=C(c1ccccc1)N1CCC(c2nc3c(nnn3Cc3ccco3)c(=O)[nH]2)CC1 | 0.9 | 1 | 14 | -2 | 0.5 | 53*
Cc1nn(C)c(C)c1S(=O)(=O)N(CC(=O)N1CCc2ccccc2C1)c1ccc(C(C)C)cc1 | 0 | -15 | 96* | 12 | 0.2 | 81*
O=C(O)CC(C(=O)Nc1ccc(Cl)c(Cl)c1)C1CCCO1 (stereo not given) | 1 | 9 | 5 | -8 | 1.1 | -10
CCCCCCCC1(C)NC(=O)N(c2ccccc2)N1 (stereo not given) | 0.4 | -21 | 57* | 21 | 0.8 | 24
CCCCn1c(=O)[nH]c(=O)c2c1nc(CN1C(=O)c3ccccc3S1(=O)=O)n2CCC | 0.2 | 5 | 80* | -3 | 0 | 98*
